From PubChem BioAssay (Tox21)
Values joined by “and” are separate entries in the source; they are usually repeats but may differ in a detail not shown here. Identical values can stand only once. Inconclusive results are not listed. A call without a number means that no potency is given here. Where a structure was tested more than once in an assay, its records may differ in their call. Active and inactive are the calls of the source. Calls follow the shape of the dose curve; as a rule, active = well fitted curve in the direction sought with a large enough effect in the repeat runs; inconclusive = weak or mixed curves; inactive = no such curve, though single readings can be large; an effect the other way counts as inactive or inconclusive.

Key:
[1] = qHTS RealTime-Glo MT Cell Viability Assay in HepG2 cells - 8 hour (AID 1224873); also: nearly all actives have a fitted effect of over 55% in size
Method in brief: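 HepG2 cells mixed with RealTime-Glo MT reagents (NanoLuc plus cell-permeant prosubstrate) were seeded at 600 cells/well, incubated 5 h at 37 C/5% CO2, then pinned with compounds in DMSO; nonlytic luminescence tracked viability during 40 h treatment.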

[2] = qHTS RealTime-Glo MT Cell Viability Assay in HEK293 cells - 40 hour (AID 1224874); conditions: RealTime-Glo luminescence; max response: stronger effect = lower value; also: nearly all actives have a fitted effect of over 50% in size
Method in brief: (§1)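 Luminescence, which tracks viable cell number through reduction of the prosubstrate to a NanoLuc substrate, was read over continuous 37 C culture. Cells (600/well) were premixed with reagent and rested 5 h before 23 nL of compound in DMSO was pinned.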

[3] = A CellTox Green Cytotoxicity Assay to monitor cytotoxicity in HepG2 cells - 16 hour (AID 1224876); also: nearly all actives have a fitted effect of over 45% in size; also: potency is read from the fitted curve at half-maximal effect
Method in brief: (§2)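 Real-time cytotoxicity: fluorescence of a cell-impermeant cyanine dye binding DNA of dead HepG2 cells, measured repeatedly (0–40 h) during compound exposure at 37 C. Cells seeded 600/well with reagent, dosed after 5 h.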

[4] = qHTS RealTime-Glo MT Cell Viability Assay in HepG2 cells - 32 hour (AID 1224877); also: nearly all actives have a fitted effect of over 55% in size
Method in brief: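 Compound treatment began 5 h after plating HepG2 cells (600/well) with NanoLuc luciferase and prosubstrate. Plates stayed at 37 C for 40 h; luminescence was captured at six time points, 0 h through 40 h.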

[5] = A CellTox Green Cytotoxicity Assay to monitor cytotoxicity in HepG2 cells - 24 hour (AID 1224878); also: nearly all actives have a fitted effect of over 45% in size; also: potency is read from the fitted curve at half-maximal effect
Method in brief: as §2

[6] = A CellTox Green Cytotoxicity Assay to monitor cytotoxicity in HepG2 cells - 40 hour (AID 1224879); also: nearly all actives have a fitted effect of over 40% in size; also: potency is read from the fitted curve at half-maximal effect
Method in brief: as §2

[7] = qHTS RealTime-Glo MT Cell Viability Assay in HEK293 cells - 0 hour (AID 1224880); also: top concentration of the series differs between compounds; nearly all actives have a fitted effect of over 45% in size
Method in brief: as §1

[8] = A CellTox Green Cytotoxicity Assay to monitor cytotoxicity in HEK293 cells - 32 hour (AID 1224881); also: nearly all actives have a fitted effect of over 40% in size; also: potency is read from the fitted curve at half-maximal effect
Method in brief: (§3)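 Fluorescence from a DNA-binding dye excluded by viable cells was measured repeatedly in the same HEK293 wells (600 cells/well) during continuous compound exposure at 37 C. Each assay gives one read point: 0, 8, 16, 24, 32 or 40 h.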

[9] = A CellTox Green Cytotoxicity Assay to monitor cytotoxicity in HepG2 cells - 0 hour (AID 1224882); also: nearly all actives have a fitted effect of over 35% in size
Method in brief: as §2

[10] = A CellTox Green Cytotoxicity Assay to monitor cytotoxicity in HEK293 cells - 24 hour (AID 1224875); also: series mostly up to about 77 µM; nearly all actives have a fitted effect of over 45% in size
Method in brief: as §3

Compound | outcome [1] | max response [2] | Potency [3] | Potency [4] | Potency [5] | Potency [6] | Potency [7] | Potency [8] | Potency [9] | Potency [10]
Nc1ccc(S(=O)(=O)c2ccc(N)cc2)cc1 | inactive | 3.77% (inactive) and -13.4% (inactive) and 9.1% (inactive) | inactive | inactive | inactive | inactive | inactive | inactive | inactive | –
O=c1ccc2ccccc2o1 | inactive | -0.397% (inactive) and 6.44% (inactive) and 2.9% (inactive) | inactive | inactive | inactive | inactive | inactive | inactive | inactive | inactive
O=S(=O)(O)NC1CCCCC1 | inactive | 10.8% (inactive) and 12.2% (inactive) and -1.58% (inactive) | inactive | inactive | inactive | inactive | inactive | inactive | inactive | inactive
Nc1ccc(S(=O)(=O)Nc2nccs2)cc1 | inactive | 5.06% (inactive) [middle of 4 runs] | inactive and 38.9 µM (active) | inactive | inactive and 43.6 µM (active) | inactive and 38.9 µM (active) | inactive | inactive and 43.6 µM (active) | – | –
Cc1ccccc1C(OCCN(C)C)c1ccccc1 (stereo unspecified) | inactive | -3.03% (inactive) and -20.7% (inactive) and -19.7% (inactive) | inactive | inactive | inactive | inactive | inactive | inactive | inactive | inactive
O=C(O)CCC(=O)O | inactive | 9.17% (inactive) and -2.49% (inactive) and -2.75% (inactive) | inactive | inactive | inactive | inactive | inactive | inactive | inactive | –
Cc1ccc(S(=O)(=O)NC(=O)NN2CCCCCC2)cc1 | inactive | 3.5% (inactive) and 3.12% (inactive) and 7.81% (inactive) | inactive | inactive | inactive | inactive | inactive | inactive | – | –
O=c1cc[nH]c(=S)[nH]1 | inactive | 6.11% (inactive) and 3.88% (inactive) and 9.23% (inactive) | inactive | inactive | inactive | inactive | inactive | inactive | inactive | –
CC(O)CO (stereo unspecified) | inactive | -4.92% (inactive) and 4.28% (inactive) and 2.26% (inactive) | inactive | inactive | inactive | inactive | inactive | inactive | – | –
